Compound activity: PubChem, Broad Institute
miR122 inh: blocks miR-122 activity in Huh7 sensor cells | activation (reporter increase), % at 12.5 µM | actives 0.3% (n = 340,000) | Huh7 miR-122 Renilla luciferase sensor, 48 h; neutral wells = 0, positive control = 100 | AID 602342;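 active = mean replicate activation score at least 90 and every replicate individually at or above 90; inconclusive = only one of the two criteria met; inactive = neither criterion met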;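 also: higher luciferase means less miR-122 activity so hits act as miR-122 inhibitors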
PAX8 inh HTS: lowers PAX8-driven luciferase in RMG-I cells; RMG-I TPO-luciferase reporter, SteadyGlo, 24 h; inhibition, % at 12.6 µM; AID 652154; actives 1.2% (n = 360,000);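 active = mean replicate inhibition at least 60% with every replicate also reaching 60%; inconclusive = only one of the two criteria is met; inactive = mean below 60% and not all replicates reaching 60%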;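 also: luciferase light reporting Pax8 driven TPO promoter activity; plate controls were median of neutral control wells for no effect and mitoxantrone controls for full effect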
EWS-Fli block: blocks EWS/Fli oncoprotein-driven transcription; A673 NR0B1-luciferase reporter, viability-normalised; inhibition, % at 12.6 µM; actives 0.67% (n = 350,000);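 active = mean inhibition of at least 50% after viability correction, with every replicate also passing that limit; inconclusive = mean reaches 50% but only one of two replicates passes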;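 also: firefly luciferase signal divided by Alamar Blue viability fluorescence both relative to DMSO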
C2C12 statin: suppressors of simvastatin-induced myotoxicity in C2C12 myotubes | ATP luminescence, 48 h; scaled: DMSO 0, geranylgeraniol control 100 | rescue of ATP level, % at 7.49 µM | actives 0.78% (n = 330,000) | AID 602340;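 active = mean ATP rescue above about 67%, or every replicate alone reaching that limit, limit read from the data, passing the limit was not always enough; inconclusive = no clear call, values can overlap the other calls; inactive = mean under the limit and some replicate under it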;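 also: myotubes were challenged with 10 µM simvastatin during compound exposure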
HIV Env fusion: inhibitors of HIV Env-mediated cell fusion; actives 1.1% (n = 360,000); HeLa-JRFL Env/CEM21 cell fusion, luciferase; inhibition, % at 12.3 µM;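 active = mean replicate inhibition score of at least 50 and every replicate individually at or above 50; inconclusive = only one of the two criteria met; inactive = mean below 50 and not all replicates reaching 50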;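 also: 0% = plate neutral controls and 100% = maraviroc near 300 nM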
GSIS activator: primary screen for activators of insulin secretion dependent on glucose, INS-1E cells, GLuc reporter luminescence; AID 743287; INS-1E GLuc reporter insulin secretion, 2-3 h; activation, % at 16.6 µM; actives 0.61% (n = 370,000);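 active = lowest replicate activation of at least 40%, so every replicate reaches that level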;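 also: 0% = median of neutral control wells and 100% = median of IBMX positive control wells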
The depositor's hits bear a star; i = inactive; ? = inconclusive; nt = no result shown; + = active, no number; ! = not confirmed by another sample; [ ] = dose if it differs, or a comment. Only some compounds are listed: those with a hit (about 3.1% of all), similar ones and a draw of the others.

SMILES	miR122 inh	PAX8 inh HTS	EWS-Fli block	C2C12 statin	HIV Env fusion	GSIS activator
COc1ccccc1NC(=O)N1C[C@@H]2N[C@H](C1)C2c1ccc(-c2cccc(C#N)c2)cc1 (stereo partly drawn)	nt	17	53*!	nt	nt	-24
COc1ccc(N2C(=O)c3ccccc3NC(=O)C2C(=O)NCc2ccco2)cc1 (stereo not drawn)	nt	20	-7	nt	-14	14
CN(C)c1ccc(NC(=S)Nc2ccc3c(c2)c(=O)n(C)n3-c2ccc(C(C)(C)C)cc2)cc1	-3	17	-16	-21	58*	17
O=C(N[C@@H]1CC[C@H](CCNS(=O)(=O)c2ccccc2)O[C@@H]1CO)c1cccnc1	nt	-15	3	-10	1[16.7 µM]	15
O=[N+]([O-])c1cccc(COc2ccc(CN3CCCCC3)cc2)c1	-4	-94	-42	-5	-43	-2
C=C1C(=O)O[C@@H]2[C@H]3O[C@]3(C)CC/C=C(\C)CC[C@@H]12	-10	101*	2	-1	23	-13
C[C@@H]1CN([C@H](C)CO)C(=O)c2cccc(NC(=O)Nc3ccc(C(F)(F)F)cc3)c2O[C@H]1CN(C)Cc1ccc(Cl)c(Cl)c1	0[16.7 µM]	nt	3	nt	38[16.7 µM]	-6
Cc1sc2nc(CN(C(=O)c3cccs3)C3CCCC3)[nH]c(=O)c2c1C	11	35	nt	148*	19	nt
O=C(NCCC(=O)N1CCN(c2ccccn2)CC1)c1ccc([N+](=O)[O-])cc1	nt	1	-10	-8	10	-5
COC(=O)c1ccc(C(=O)NC2CCCc3c2cnn3-c2cc(F)cc(F)c2)nc1 (stereo not drawn)	nt	-6	53*	-1	14	-16
OC1c2cc(Br)ccc2N=C2CCCCCN21 (stereo not drawn)	0	70*	-27	-2	-10	8
CCc1ccc(OCC(=O)NC(NC(=S)Nc2ccccc2OC)C(Cl)(Cl)Cl)cc1 (stereo not drawn)	nt	43	6	nt	-5	-6
COc1cccc(S(=O)(=O)Nc2ccc3c(c2)[C@@H]2C[C@@H](CC(=O)NCc4ccc(Cl)cc4)O[C@@H](CO)[C@@H]2O3)c1	74[16.7 µM]	75*!	55*	-13	-21[16.7 µM]	-22
C[C@@H]1CN([C@@H](C)CO)C(=O)c2cc(N(C)C)ccc2O[C@@H](C)CCCCO[C@H]1CN(C)Cc1ccc2c(c1)OCO2	1[16.7 µM]	2	5	2	-19[16.7 µM]	9
Cc1cc(C(F)(F)F)c2sc(N)nc2n1	-3	nt	nt	85*	nt	0
CC(C)NC(=O)Nc1ccc2c(c1)C(=O)N([C@@H](C)CO)C[C@@H](C)[C@H](CN(C)C(=O)CCCN(C)C)OCCCC[C@H](C)O2	2[16.7 µM]	4	nt	nt	12[16.7 µM]	23
O=C(NC1=NCCS1)C1COc2ccccc2O1 (stereo not drawn)	4	nt	nt	nt	98*	nt
C=C1CCN([C@H](C(=O)OCc2ccc(C)cc2)C(C)C)S(=O)(=O)c2ccccc21	-4	5	12	1	80*	-13
COc1ccc(NC(=O)Nc2ccc3c(c2)CC(=O)N([C@@H](C)CO)C[C@@H](C)[C@@H](CN(C)S(=O)(=O)c2cccs2)O3)cc1	-5[16.7 µM]	-4	-10	6	0[16.7 µM]	-16
Cc1c(C(=O)OCC(C)(C)CN(C)C)oc2ccccc12	4	-80	nt	95*	-27	nt
CC1CCC(C(C)C)C(OC(=O)Cn2c(-c3ccc(Br)cc3)[n+](C)c3ccccc32)C1 (stereo not drawn)	-2	100*	21	-157	58*!	275*
COc1ccc(S(=O)(=O)N(C)C[C@@H]2Oc3ccc(N(C)C)cc3CC(=O)N([C@H](C)CO)C[C@H]2C)cc1	4[16.7 µM]	-2	-2	6	10[16.7 µM]	9
CCn1nc2cc(C(=O)NCc3cc(C(F)(F)F)cc(C(F)(F)F)c3)ccc2c1OC	-7	-7	1	-12	-15	4
COc1ccc2c3c([nH]c2c1)[C@@H](CO)N(C(=O)CN1CCOCC1)CC31CN(C)C1	nt	nt	nt	nt	nt	26
C[C@H](CO)N1C[C@H](C)[C@H](CN(C)S(=O)(=O)c2cn(C)cn2)Oc2ccc(NS(=O)(=O)c3ccccc3)cc2CC1=O	10[16.7 µM]	-11	3	-2	3[16.7 µM]	35
SMILES	miR122 inh	PAX8 inh HTS	EWS-Fli block	C2C12 statin	HIV Env fusion	GSIS activator
Cc1cc(/C=C2\Sc3ccccc3N2C)cc(C)[n+]1CC1CCCO1 (stereo not drawn)	-15	78*	47	nt	15	-24
Cc1ccccc1-c1cnc2c(c1)C(=O)N([C@H](C)CO)C[C@H](C)[C@H](CN(C)Cc1cncnc1)O2	65[16.7 µM]	-6	-10	-40	-18[16.7 µM]	12
O=C(c1ccccc1)N1CC[C@H]2[C@H](CO)Nc3ccc(C#Cc4cccnc4)cc3[C@H]21	1[16.7 µM]	-5	-7	-5	nt	17
C[C@H](CO)N1C[C@H](C)[C@@H](CN(C)Cc2ccc(Cl)c(Cl)c2)OCCCC[C@H](C)Oc2ccc(NS(=O)(=O)c3cccs3)cc2C1=O	-3[16.7 µM]	71*	10	nt	15[16.7 µM]	-16
N#CCSc1nnc(-c2sc3ccccc3c2Cl)o1	nt	-14	nt	nt	79*	8
CC(C)NC(=O)Nc1ccc2c(c1)C(=O)N([C@@H](C)CO)C[C@@H](C)[C@@H](CN(C)Cc1ccc(C(F)(F)F)cc1)OCCCC[C@@H](C)O2	-7[16.7 µM]	10	3	nt	70*[16.7 µM]	-17
C[C@@H]1CN([C@H](C)CO)C(=O)c2c(c3ccccc3n2C)-c2ccccc2CO[C@@H]1CN(C)S(=O)(=O)c1ccc(C(F)(F)F)cc1	nt	93*	9	nt	nt	2
C[C@H](CO)N1C[C@H](C)[C@H](CN(C)Cc2ccc3c(c2)OCO3)OCCCC[C@H](C)Oc2ccc(NC(=O)Nc3ccc(C(F)(F)F)cc3)cc2C1=O	-26[16.7 µM]	108*	76*	nt	61*[16.7 µM]	4
C=C[C@@H](C)N(Cc1ccc(OC)cc1)S(=O)(=O)N(Cc1ccccc1)[C@H](C=C)C(C)C	0	8	11	-17	89*	-35
O=C(CC1CC1)N1CC(=O)N2[C@H](CO)[C@@H](c3ccc(C#Cc4ccccc4)cc3)[C@H]2C1	nt	nt	0	nt	nt	-13
C[C@H]1CN([C@@H](C)CO)C(=O)c2cc(C#Cc3ccccc3F)cnc2O[C@H]1CN(C)C(=O)c1ccc2c(c1)OCO2	-13[16.7 µM]	nt	4	-13	15[16.7 µM]	-19
C[C@H](CO)N1C[C@H](C)[C@H](CN(C)Cc2ccncc2)Oc2c(NC(=O)NC3CCCCC3)cccc2C1=O	7[16.7 µM]	-5	0	-28	-8[16.7 µM]	-7
CC(C)CC#Cc1ccc2c(c1)O[C@H](CN(C)S(=O)(=O)c1cccc(F)c1)[C@H](C)CN([C@H](C)CO)S2(=O)=O	39[16.7 µM]	nt	9	13	44[16.7 µM]	14
CN(C[C@H]1N[C@@H](CO)[C@@H]1c1ccc(-c2cccnc2)cc1)C(=O)c1ccccc1	-7[16.7 µM]	98*	21	-100	nt	8
CO[C@@H]1CN(C)C(=O)c2cc(NS(=O)(=O)CC(F)(F)F)ccc2OC[C@@H](C)N(Cc2nccs2)C[C@H]1C	nt	nt	7	0	3[16.7 µM]	12
COc1ccccc1CCn1cnc(-c2ccc(Cl)cc2)c1CC(C)C	nt	-12	12	nt	25	307*
COc1ccccc1CNC(=O)C[C@H]1CC[C@H]2[C@@H](COC[C@@H](O)CN2Cc2cccc(-c3ccncc3)c2)O1	-7[16.7 µM]	27	5	8	4[16.7 µM]	-1
C=C[C@@H]1c2ccccc2N(S(=O)(=O)c2ccc(C)cc2)[C@H](c2ccc(C(F)(F)F)cc2)C1(C#N)C#N	nt	15	23	-37	56*	5
